PubChem BioAssay AID651791 (National Center for Advancing Translational Sciences (NCATS), 2012)
Records with an inconclusive call do not appear. Activity calls are given as the source filed them. Calls follow the shape of the dose curve; as a rule, active = well fitted inhibition curve with a large enough effect; inconclusive = small, poorly fitted or top-dose-only effect; inactive = no such curve, though single readings can be large or run the other way.

assay: InCell qHTS Assay for Inhibitors of the mTORC1 Signaling Pathway in MEF (Tsc2-/-, p53-/-) Cells: Hit Validation; conditions: phospho-rpS6 immunofluorescence, 24 h; activity change, negative = inhibition: at 38.3 µM (top of the series);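 also: phospho-S6 Ser235/236 signal normalized to propidium iodide cell count per well; nearly all actives have a fitted effect of over 75% in size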
Potency is read from the fitted curve at half-maximal effect.

Potency, active:
CCOC(=O)c1c(NC(=O)c2nc(S(C)(=O)=O)ncc2Cl)sc(C(C)=O)c1C 3.69 µM
CC(C)CCNC(=O)c1cccc(Nc2nc3ccccc3n3nnnc23)c1 4.14 µM

Activity change, negative = inhibition, -25.4%:
COC(=O)c1c(C)oc2ccc(N(C(=O)c3ccncc3)S(=O)(=O)c3ccc(OC)cc3)cc12

Activity change, negative = inhibition, 1.72%:
CCOC(=O)c1c(NC(=O)c2ccc(S(=O)(=O)N3CCC(C)CC3)cc2)sc2c1CCN(C)C2

Activity change, negative = inhibition, -100%:
COc1ccc(CNC(=O)C2CCN(c3nc4ccc(C)cc4[nH]3)CC2)cc1
O=C(c1ccco1)n1nc(-c2ccc(Cl)cc2)nc1NCc1ccccc1
Cc1ccc(NC(=O)Nc2cccs2)c(C)c1
COc1ccc(-c2nc(C)c(CCNC(=O)c3ccccc3Br)s2)cc1OC
COc1ccc(-c2nc(S(=O)(=O)c3ccc(Cl)cc3)c(N3CCCCCC3)o2)cc1
O=C(CC(NCc1cccnc1)C(=O)O)Nc1ccc(O)cc1 (configuration not stated)
Cc1cccc(OCC(=O)Nc2ccc3c(c2)N(C)C(=O)c2ccccc2S3)c1
CC(C)(C)c1ccc(-c2nc(S(=O)(=O)c3ccccc3)c(N3CCOCC3)o2)cc1
COc1cccc(-c2nc(SCC(=O)NCC3CCCO3)c(-c3ccc(F)cc3)[nH]2)c1 (configuration not stated)
Cc1nn(C(C)C(=O)NC2CCC(C)CC2)c(=O)c2c1sc1ccccc12 (configuration not stated)
COc1ccc2c(c1)CCc1c(C(=O)Nc3c(C)nn(Cc4ccc(Cl)cc4)c3C)noc1-2
O=C(Nc1ccc(Cl)cc1)c1cc(S(=O)(=O)N2CCCc3ccccc32)ccc1F
CC1=Nc2cc(C(=O)NC3CCCC3)ccc2Sc2ccc(Br)cc21
COCCCNC(=O)c1cc2c(=O)oc3ccc(C)cc3c2s1
CCOC(=O)c1ccc(-c2ccc(/C=C(\C#N)c3nc4ccc(C)cc4[nH]3)o2)cc1
Cc1ccc(-c2nc3sccn3c2Nc2ccc(C)c(C)c2)cc1
COc1cc(NC(=O)c2cccc3c2C(=O)N(C2CCCCC2)C3)cc(OC)c1OC
O=C(NCC(c1cccs1)S(=O)(=O)c1cccs1)c1ccccc1 (configuration not stated)
COc1ccc(N2CC(c3nc(-c4cc(OC)c(OC)c(OC)c4)no3)CC2=O)cc1Cl (configuration not stated)
Cc1cccc(-c2nc3c(cnn3-c3ccccc3)c(=O)n2-c2ccc(Br)cc2)c1
COc1ccc(-c2ccc(CCC(=O)O)n2-c2cc(Cl)ccc2O)cc1
Cc1ccccc1CN1C(=O)C(O)(CC(=O)c2cccc(Br)c2)c2ccccc21 (configuration not stated)
FC(F)(F)c1cccc(Nc2nc3nonc3nc2Nc2ccc(Cl)cc2)c1
COc1ccc(NC(=O)c2ccco2)cc1NC(=O)COc1ccccc1Cl
COc1ccc(-c2nnc(SCC(=O)NCc3ccccc3)nc2-c2ccc(OC)c(OC)c2)cc1OC
Cc1nc2scc(C)n2c(=O)c1S(=O)(=O)Nc1ccc(N2CCOCC2)c(Cl)c1
CCOC(=O)N1CCN(Cc2nc3cc(NC(=O)CC(C)C)ccc3n2C(C)C)CC1
COCCCNc1ncnc2c1cnn2-c1ccc(F)cc1
COC(=O)c1ccccc1NC(=O)CSc1n[nH]c(CC(C)C)n1
CCOc1ccc(/C=C/c2nc3ccccc3n2S(=O)(=O)c2cccc(Cl)c2)cc1

Activity change, negative = inhibition, -21.8%:
CCC(=O)C1=C(c2ccc(F)cc2)N(C(=O)CC)n2cnnc2S1

Activity change, negative = inhibition, -17.5%:
COc1ccc(CC(=O)Nc2sc3c(c2C(=O)Nc2cccc(C)c2)CCCCC3)cc1

Activity change, negative = inhibition, -29.2%:
CN(C)c1ccc(NC(=O)Cn2cc(S(=O)(=O)Cc3ccccc3Cl)c3ccccc32)cc1
